Molecules are shown by their SMILES. A number with no mark means an inactive call. The source made the active and inactive calls. Rule as the data show it: active = fold change mostly below about -2 (no sharp cut-off); inactive = mostly above about -1.8.

These results are taken from PubChem BioAssay AID1259240 (Keith Lab, Institute of Cancer Science, University of …, 2017).

The nature of this assay: TERT promoter activity modulators, primary screen, cell-based, luciferase reporter, human (AID 1259240). The settings on record: A2780 TERT promoter luciferase reporter, 16 h; at 20 µM, fold versus average of vehicle-only wells.
As for `COc1ccc(-c2n[nH]c3c2C(c2ccccc2)NC3=O)cc1` (stereo not given), the fold change is -1.24.
On to `Cc1noc(C(=O)Nc2sc3c(c2C#N)CCC3)c1Cl`, for which the fold change was 1.31.
Next, `CCN1CCN(C(=O)CSc2nc(-c3ccco3)cc(C(F)(F)F)n2)CC1`: -1.46; `COc1ccccc1-c1nc(-c2ccccn2)no1`: -2.84 (active); `OCCn1c(-c2ccc(Br)cc2)cn2c3ccccc3nc12`: -1.06.
On to `CCOC(=O)c1c(C=O)c2ccccc2n1C`, for which the fold change is 1.15.
Regarding `COCCN1C(=O)c2oc3ccc(F)cc3c(=O)c2C1c1cccc(O)c1` (stereo not given), the fold change was -1.86.
Next, `COc1cc(NC(=O)C2CCCN(S(=O)(=O)c3ccc4c(c3)oc(=O)n4C)C2)cc(OC)c1` (stereo not given): 1.09; `COc1cc(/C=C2\SC(N3CCN(CCO)CC3)=NC2=O)ccc1O`: 1.07; `CCc1cc(C)cc(OCC(O)Cn2cnc3ccccc32)c1` (stereo not given): -1.77.
For the compound `CCN1C(=O)/C(=c2\sc3nc(-c4cccc(C)c4)nn3c2=O)c2cc(Br)ccc21`, the fold change was -1.02.
Next, `Cc1ccc(-c2n[nH]c3c2C(c2cccc([N+](=O)[O-])c2)NC3=O)cc1` (stereo not given): 1.04; `CCOc1csc2nc(C)cc(C)c12`: -1.22; `COc1nnc(-c2ccc(N3CCCCC3)c(N)c2)c2ccccc12`: -1.98.
For the compound `Cc1ccc(-c2nnc3c4ccccc4c(C)nn23)cc1S(=O)(=O)NCC1CCCO1` (stereo not given), the fold change was 1.3.
Turning to `CC(=O)c1cccc(NC(=O)Nc2ccc3snnc3c2)c1`, the fold change is -1.05.
With `Cc1c(NC(=O)c2ncn[nH]2)c(=O)n(-c2ccccc2)n1C`, the fold change is -1.33.
For `Cn1c(=O)oc2cc(S(=O)(=O)N3CCCC(C(=O)NC4CCCCCCC4)C3)ccc21` (stereo not given), the fold change is 1.03.
Consider `CC1CC(C)CN(C(=O)C2CCC(CNS(=O)(=O)c3cccc4nsnc34)CC2)C1` (stereo not given), for which the fold change is -1.1.
On to `CC(=O)c1cccc(Nc2nc(-c3c(C)nc4cc(C)ccn34)cs2)c1`, for which the fold change is -2.84 (active).
Next, `Cc1ccc(N2C(=O)c3n[nH]c(C)c3C2c2cccs2)cc1` (stereo not given): 1.21.
With `CCN1CCN(C(=O)C2CCN(S(=O)(=O)c3ccc4c(c3)oc(=O)n4C)CC2)CC1`, the fold change is -1.05.
Take `CC1CCCCN1c1nnc(NC(=O)Cn2c(=O)oc3ccccc32)s1` (stereo not given): the fold change was 1.11.
Next, `O=C(Cn1c(=O)c(C(F)(F)F)nc2ccccc21)N1CCCC1`: -1.02; `CN(CC(=O)NCc1ccco1)S(=O)(=O)c1ccc2c(c1)CCC(=O)N2`: -1.35.
On to `CCOC(=O)CNC(=O)CSc1nc(C)nc2c1c(=O)n(C)c(=O)n2C`, for which the fold change was 1.49.
Next, `CCCCNC(=O)CCN1C(=O)c2ccccc2S1(=O)=O`: -1.02.
Consider `O=C(O)CCC(=O)N1CCc2cc(S(=O)(=O)N3CCc4ccccc4C3)ccc21`, for which the fold change was 1.93.
On to `COc1ccc(C2c3c(n[nH]c3C)C(=O)N2c2ccc(Br)cc2)c(OC)c1` (stereo not given), for which the fold change is -1.34.
Turning to `COc1ccc(S(=O)(=O)n2nc(-c3ccc(OC)cc3OC)cc2N)cc1`, the fold change was 1.19.
Next, `Cc1cc(C)c2sc(-c3ccccc3)cc(=O)c2c1`: -37 (active); `CN(CC(=O)Nc1nccs1)S(=O)(=O)c1ccc2c(c1)n(C)c(=O)c(=O)n2C`: 1.27; `O=C(O)CN1C(=O)/C(=C\c2ccc(-c3ccccc3)o2)SC1=S`: -1.88.
Next, `CCc1cccc(Nc2nc3ccccc3n3cnnc23)c1`: -4.16 (active); `CN(C)CCCN1C(=O)CSC1c1ccccc1` (stereo not given): -1.42.
`CCc1nc(N)c(C#N)c(-c2cccnc2)c1C`: the fold change was -2.52 (active).
On to `CCOC(=O)C1CCN(c2c(Nc3ccc4c(c3)OCCO4)c(=O)c2=O)CC1`, for which the fold change is -1.02.
In the case of `CC1(C)CC(=O)c2sc(NC(=O)C(C)(C)C)nc2C1`, the fold change is 1.32.
In the case of `COc1ccc(S(=O)(=O)n2nc(-c3ccc(Cl)cc3)cc2N)cc1OC`, the fold change was 1.41.
Next, `Cc1cc(C)cc(CC(CC(=O)Nc2nccs2)C(=O)Nc2nccs2)c1` (stereo not given): 1.18.
